# According to ChEMBL document CHEMBL3988442, “University of Dundee, Small-Polar-MMV Screening Library” (2021):
# Target: AMP-activated protein kinase, AMPK (Homo sapiens) (UniProt P54646+O43741+P54619+Q9UGJ0+Q9Y478+Q13131+Q9UGI9)
# Assay: AMP-dependent Kinase enzyme assay. An in vitro enzyme assay that detects ADP turnover that is directly proportional to AMPK activity. This uses naive AMPK that is activated during the assay with MK-8722
# Assay type: functional
# Set-up: scale not given: direction of the effect not stated beside the values
# Conditions: 30 µM
row,SMILES,Percent Effect [%]
1,CCc1csc(CNc2cc(C)nc(-c3cccnc3)n2)n1,18.4
2,Cc1nc(C(C)C)sc1C(C)N(C)C(=O)c1ccc(=O)n(C)n1 (stereo not given),-6.04
3,CC(=O)N1CCN(CCNC(=O)NC(C)Cn2ccnc2)CC1 (stereo not given),-2.62
4,CCC1COCCN1C(=O)NCc1nccn1CC(C)C (stereo not given),-3.83
5,CCc1cc(N2CCC(NCCc3ccc(C)o3)CC2)nc(C)n1,5.69
6,CCCn1ccnc1-c1cccc(NC(=O)[C@H]2CCC(=O)N2)c1,11.3
7,CC(C)(CN1CCC2(CCNCC2)CC1)N1CCOCC1,0.354
8,Cc1ccc(-c2noc(C3CCN3C(=O)c3ccc(=O)[nH]n3)n2)s1 (stereo not given),19.2
9,CCc1cc(=O)[nH]c(-c2ccc(NC(CO)CC(C)C)nc2)n1 (stereo not given),4.58
10,Cc1ccnc(C2CCN(CCCOc3ccccc3F)C2)n1 (stereo not given),6.41
11,C[C@@H](N)C(=O)N1CCC(c2[nH]ncc2-c2ccccc2)CC1,-8.89
12,CN(C)c1ccccc1C(=O)N1CCCC(c2cccc(C(=O)O)c2)C1 (stereo not given),2.89
13,O=C(c1ccncc1)N1CCCC(C2=Nc3ccccc3S(=O)(=O)N2)C1 (stereo not given),8.81
14,CN(CCc1ncnn1-c1ccccc1Cl)C1CCS(=O)(=O)C1 (stereo not given),-10
15,OCC1(NCc2cccc(-n3cccn3)c2)CCOCC1,-1.31
16,CN1CC(C(=O)NCCc2ccc(F)c(Br)c2)CC1=O (stereo not given),5.17
17,CC(=O)Cn1c(C)cc(=O)c2cc(F)ccc21,10.5
18,CCCc1nnc(N2CCC(N3CCN(CCO)CC3)CC2)o1,-0.32
19,O=C(NCCc1ccncc1)c1cccc(S(=O)(=O)NC2CC2)c1,-4.52
20,Cc1ccc(C(NC(=O)CCCN2CCCCC2)C(=O)O)cc1 (stereo not given),11.8

row,SMILES,Percent Effect [%]
1,CC(C)c1cc(NC(CCO)c2ccccc2)n2nccc2n1 (stereo not given),13.4
2,CC(=O)NC1CCCN(c2nc3ccccc3cc2CO)C1 (stereo not given),3.71
3,CCOCCN1CCN(c2ccc(C#N)cn2)CC1CC (stereo not given),6.68
4,Cc1nc2n(n1)CC(Nc1nc(C(F)(F)F)nc3ccccc13)CC2 (stereo not given),1.51
5,Cn1ccnc1CNC(=O)CC1CCCCO1 (stereo not given),-3.14
6,CCSc1ncc(CN2CCN(c3ccc(C#N)cc3)C(=O)C2)cn1,2.89
7,CCc1nc(C)c(CC(=O)N2CCC3(CC2)OCCCC3OC)c(=O)[nH]1 (stereo not given),-123
8,Cc1noc(C)c1CN(C)C(=O)c1nc(N2CCCC2)ncc1Cl,3.43
9,O=C(O)CCc1cc2n(n1)CCCN(C(=O)c1ccc(Cl)s1)C2,2.58
10,COC[C@@H]1CCCN1C(=O)CCc1c(C)nn(C)c1C,-3.67
11,Cc1ncn(CCNC(=O)Nc2ccc(F)c(Cl)c2)c(=O)c1C,2.03
12,CCc1nn(C)c(Cl)c1CN(CCOC)Cc1cnn(C)c1,5.81
13,O=C(NC1CCCN(Cc2c(F)cccc2F)C1)c1cnccn1 (stereo not given),6.06
14,Cn1ccnc1CNC(=O)c1cncc(C2CCNCC2)n1,1.13
15,Cc1nn(CC(=O)NCC2(C(N)=O)CCOCC2)c(C)c1Cl,2.14
16,Cc1cccc(C)c1Nc1noc2c1CN(C(=O)c1c[nH]nc1C)CC2,6.37
17,CCCC1(CO)CCCN(C(=O)CNC(C)=O)C1 (stereo not given),-1.86
18,O=C(NCCS(=O)(=O)N1CCN(c2ncccn2)CC1)c1ccccc1,-4.77
19,CCOC(=O)C1(O)CCN(C(=O)Nc2cccc(CC)c2)CC1,-6.62
20,CNC(=O)NC(=O)CN(Cc1ccc(C#N)cc1)Cc1cccc(F)c1,-4.48
